Among the test systems are SK-MEL-2 melanoma; EKVX NSCLC; SN12C renal; UO-31 renal; TK-10 renal; ACHN renal; CAKI-1 renal; A498 renal; CCRF-CEM leukemia; MOLT-4 leukemia.
Assay in all cases: NCI-60 one-dose screen, 48 h (100 = growth as untreated, 0 = no growth, -100 = all killed)
Conditions in all cases: 10 µM unless noted

The panel holds about 83,000 compounds, 20% with a hit somewhere; the sample as a whole holds those more often.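 Plates (96-well) were seeded with cells, treated with compound at one concentration, and incubated for 48 hours before percent growth was determined.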 Values without a mark were called inactive. The source made the active and inactive calls. How the source made its calls: active means growth percent below 10; inactive means the rest.

For `CSc1ccc(/C=C2\C=C(CC(=O)NCc3ccc(C(=O)c4ccccc4)cc3)c3cc(F)ccc32)cc1`, the growth in the assay on SK-MEL-2 melanoma is -3.62% (active); with EKVX NSCLC, 25.5%; in the assay with SN12C renal, 9.57% (active); in the assay on UO-31 renal, 26.6%; in the assay on TK-10 renal, 13.8%; in the assay on ACHN renal, 2.09% (active). For the same compound, the growth with CAKI-1 renal is 7.79% (active); in the assay with A498 renal it was -10.5% (active); with CCRF-CEM leukemia, 11.5%; in the assay on MOLT-4 leukemia it was 9.47% (active).

As to `Cc1ccc(Nc2cccc3ccccc23)cc1`, the growth in the assay with SK-MEL-2 melanoma was 93.3%; in the assay with EKVX NSCLC it was 101%; with SN12C renal it was 96.6%; with UO-31 renal, 45.5%; in the assay on TK-10 renal it was 59.7%; in the assay with ACHN renal it was 84.8%. The growth in the assay on CAKI-1 renal was 63.3%; in the assay on A498 renal, 83.3%; in the assay with CCRF-CEM leukemia it was 84.8%; in the assay on MOLT-4 leukemia, 77.3%.

With `CN(C)c1ccc(/C=C\c2cccc[n+]2C)cc1`, the growth with SK-MEL-2 melanoma was 75.6%; with EKVX NSCLC, 23%; with SN12C renal, 52.2%; in the assay on UO-31 renal, 59.5%; in the assay with TK-10 renal it was 67.2%; in the assay on ACHN renal it was 77.3%. Moreover, the growth in the assay with CAKI-1 renal is 42.1%; with A498 renal, 13.4%; in the assay with CCRF-CEM leukemia, 49.6%; with MOLT-4 leukemia, 74.4%.

`CC(C)(C)OC(=O)N1CCCN(CCNc2nccc(-c3c(-c4cccc(O)c4)nc4sccn34)n2)S1(=O)=O`: the growth with SK-MEL-2 melanoma is 103%; with EKVX NSCLC it was 112%; in the assay on SN12C renal, 82.7%; in the assay with UO-31 renal, 74.5%; in the assay with TK-10 renal, 121%; with ACHN renal it was 66.6%. The growth in the assay with CAKI-1 renal was 49.4%; with A498 renal, 127%; in the assay on CCRF-CEM leukemia, 75.8%; in the assay with MOLT-4 leukemia, 90.8%.

Turning to `COc1ccc([C@H]2c3[nH]c4ccccc4c3C[C@H]3C(=O)N(CCCCCCC(=O)NO)CC(=O)N23)cc1`, the growth in the assay with SK-MEL-2 melanoma is 31.4%; in the assay with EKVX NSCLC, 66.8%; with SN12C renal, 46.5%; in the assay with UO-31 renal, 43.8%; with TK-10 renal it was 43.5%; in the assay on ACHN renal, 22.1%. For the same compound, the growth in the assay on CAKI-1 renal is 43.9%; in the assay with A498 renal it was -4.1% (active); in the assay with CCRF-CEM leukemia it was 13.3%; with MOLT-4 leukemia it was 12.1%.

Consider `CN1C(=O)C(C(=O)/C=C/c2ccccc2C(=O)O)C(=O)N(C)C1=O`, for which the growth in the assay on SK-MEL-2 melanoma is 106%; with EKVX NSCLC, 105%; in the assay with SN12C renal, 101%; in the assay on UO-31 renal, 87%; with TK-10 renal, 102%; with ACHN renal, 108%. In addition, the growth was 90% in the assay on CAKI-1 renal, 104% in the assay with A498 renal, 91.9% in the assay with CCRF-CEM leukemia and 97.1% in the assay on MOLT-4 leukemia.

Turning to `CC(C)c1ccc2c(c1)CCC1C2CCCC1(C)NCc1ccccc1` (stereo not given), the growth in the assay with SK-MEL-2 melanoma was 26.8%; in the assay with EKVX NSCLC, 80.3%; with SN12C renal it was 66.9%; in the assay with UO-31 renal it was 45.4%; in the assay with TK-10 renal, 95%; in the assay with ACHN renal, 90.6%. Moreover, the growth with CAKI-1 renal was 63.1%; with A498 renal it was 91.5%; with CCRF-CEM leukemia, 48.3%; in the assay with MOLT-4 leukemia it was 39.9%.

Take `CC1=C(O)C(=O)CC1`: the growth was 118% in the assay with SK-MEL-2 melanoma; 96.2% in the assay with EKVX NSCLC; 97% in the assay on SN12C renal; 94% in the assay on UO-31 renal; 111% with TK-10 renal; 111% in the assay on ACHN renal. In addition, the growth in the assay on CAKI-1 renal was 90.9%; in the assay with A498 renal it was 83.7%; with CCRF-CEM leukemia, 115%; with MOLT-4 leukemia, 108%.

With `CSC1=N/C(=C\c2cccc(OCc3ccc(Cl)cc3)c2)C(=O)N1`, the growth is 87.9% with SK-MEL-2 melanoma; 75.5% in the assay with EKVX NSCLC; 80.9% in the assay on SN12C renal; 67.2% in the assay on UO-31 renal; 78.9% with TK-10 renal; 87.1% in the assay on ACHN renal. The growth was 80.6% with CAKI-1 renal, 62.1% in the assay with A498 renal, 98.3% in the assay with CCRF-CEM leukemia and 90.5% with MOLT-4 leukemia.

Consider `COc1cc(/C=N/NC(=O)Cn2c(-c3ccc(C)o3)nc3ccccc32)ccc1OCc1ccccc1`, for which the growth is 94.5% with SK-MEL-2 melanoma; 75.2% in the assay on EKVX NSCLC; 95.4% in the assay with SN12C renal; 61.8% in the assay with UO-31 renal; 93.4% with TK-10 renal; 85.4% with ACHN renal. For the same compound, the growth in the assay on CAKI-1 renal was 82.6%; in the assay with A498 renal, 78.5%; in the assay with CCRF-CEM leukemia, 80.6%; in the assay on MOLT-4 leukemia it was 50.2%.

Consider `O=c1nc(-c2ccccc2)c2cc(-c3ccc(N4CCOCC4)cc3)ccc2[nH]1`, for which the growth is 81.6% with SK-MEL-2 melanoma; 89.8% in the assay with EKVX NSCLC; 79.4% with SN12C renal; 66% in the assay on UO-31 renal; 68.1% in the assay on TK-10 renal; 71.6% in the assay with ACHN renal. Besides, the growth is 74.8% with CAKI-1 renal, 88.6% in the assay on A498 renal, 77.4% in the assay on CCRF-CEM leukemia and 71.2% in the assay on MOLT-4 leukemia.

As to `Cc1cc(-c2ccc(N=Nc3c(S(=O)(=O)O)cc4cc(S(=O)(=O)O)cc(O)c4c3O)c(C)c2)ccc1N=Nc1c(S(=O)(=O)O)cc2cc(S(=O)(=O)O)cc(O)c2c1O`, the growth with SK-MEL-2 melanoma was 90.6%; in the assay on EKVX NSCLC, 79.6%; in the assay with SN12C renal, 116%; in the assay on UO-31 renal, 73.9%; with TK-10 renal, 115%; with ACHN renal, 101%. The growth in the assay with CAKI-1 renal was 78.1%; with A498 renal, 122%; in the assay with CCRF-CEM leukemia it was 102%; in the assay on MOLT-4 leukemia it was 127%.

Consider `COc1ccccc1-[n+]1cc(-c2ccc(-c3ccccc3)cc2)n2c1CCCCC2`, for which the growth with SK-MEL-2 melanoma is -27% (active); with EKVX NSCLC, 9.1% (active); in the assay on SN12C renal, 0.949% (active); in the assay with UO-31 renal, 74.7%; in the assay on TK-10 renal, 7.69% (active); in the assay with ACHN renal, 32.5%. The growth in the assay on CAKI-1 renal was 72.6%; with A498 renal it was 9.77% (active); in the assay on CCRF-CEM leukemia it was 17.2%; in the assay on MOLT-4 leukemia it was 9.4% (active).

For the compound `O=C(/C=C/c1ccccc1)c1c[nH]c2ccccc2c1=O`, the growth with SK-MEL-2 melanoma is 95.5%; in the assay on EKVX NSCLC, 36.3%; in the assay on SN12C renal, 8.29% (active); in the assay on UO-31 renal, 4.93% (active); in the assay on TK-10 renal, 22.5%; in the assay with ACHN renal, 11.6%. Further, the growth in the assay with CAKI-1 renal was 4.66% (active); in the assay with A498 renal, -6.19% (active); with CCRF-CEM leukemia it was -12.2% (active); in the assay on MOLT-4 leukemia it was 9.81% (active).

Source of the values: PubChem BioAssay (NCI).
